# Data taken from PubChem BioAssay (EPA / NIEHS).
# Calls of active or inactive are those of the source. How the source made its calls: active means hit-call score of the fitted dose curve at least 0.9, where 1 is the maximum; inactive means score below 0.9.
# Assay: CEETOX_H295R_OHPREG: CeeTox H295R High-throughput Steroidogenesis Assay for OH-Pregnenolone (OHPREG) (AID 2283434)
# Settings: actives raise or lower the signal
# Protocol: CEETOX_H295R is a cell-based, multiplexed-readout assay that uses H295R, a human adrenal gland cell line, with measurements taken at 48 hours after chemical dosing in a 96-well plate.CEETOX_H295R_OHPREG is one of 23 assay component(s) measured or calculated from the CEETOX_H295R assay. It is designed to make measurements of hormone induction, a form of inducible reporter, as detected with […] by HPLC-MS-MS technology.Data from the assay component CEETOX_H295R_OHPREG was analyzed into 1 assay endpoint. This assay endpoint, CEETOX_H295R_OHPREG, was analyzed with bidirectional fitting relative to DMSO as the negative control and baseline of activity. Using a type of inducible reporter, gain or loss-of-signal activity using HPLC-MS-MS was used to understand synthesis of 17alpha-hydroxypregnenolone in H295R cell line at 48hr of chemical exposure. To generalize the intended target to other relatable targets, this assay endpoint is annotated to the steroid hormone intended target family, where the subfamily is progestagens.
# Cell culture and media preparation procedures were conducted in accordance with OECD Test No. 456 guidelines, with minor modifications. H295R cells (ATCC CRL-2128) were expanded for 5 passages and frozen in batches in liquid nitrogen. Prior to the steroidogenesis assay, H295R cells were thawed and passed at least 4 times. The maximum passage was 10. Cells were maintained in a 1:1 mixture of DMEM/F12 supplemented with 5ml/L ITS+ Premix (BD Bioscience) and 12.5 ml/L Nu-Serum (BD Bioscience). After seeding cells into 96-well plates at 50-60% confluency, cells were allowed to adhere overnight. Prior to chemical testing, culture medium was replaced with 175 uL medium containing 10 uM forskolin to stimulate steroidogenesis for 48 hours. Following prestimulation, forskolin medium was replaced with medium containing test chemical solubilized in DMSO (ensuring a final concentration of 0.1% DMSO). Test chemicals were incubated for 48 hours, then the medium was removed and split into 2 vials containing approximately 75uL each, and stored at -80 C prior to hormone analysis. For steroid quantification, media samples were shipped to OpAns, LLC (Durham, NC) on dry ice, and samples were thawed to room temperature prior to liquid-liquid extraction. Steroid hormones were extracted from media samples using methyl tertbutyl ether (MTBE). An extra derivatization with dansyl chloride was included for estrogen (estrone and estradiol) detection only. Steroid hormones were separated by HPLC, eluted using a reverse phase C18 gradient with electrospray positive ionization, followed by quantification by tandem mass spectrometry (MS/MS). Data were acquired on a MassHunter Workstation Acquisition version B03.01 (Agilent Technologies, Inc.) and processed using MassHunter Quantitative Analysis for QQQ. Accuracy was determined for each hormone analyte from 3 standards to determine upper and lower limits of quantification (ULOQ and LLOQ, respectively) using a 7-point standard curve. Precision and accuracy of the extraction and quantification methods were calculated as the percent relative standard deviation (%RSD) of the spiked standards and percent spiked standard recovered, respectively. The goal was to achieve 100% accuracy (i.e., recover all spiked-in standard at quantification with minimal loss during run time) and good precision (i.e., have %RSD <15% to ensure reproducibility). Test medium was removed following chemical exposure, and cell viability was evaluated in the same wells by MTT. MTT procedures were as follows: after removal of test medium, 500 uL of 0.5 mg/ml of 3-[4,5-dimethylthiazol-2-y]2,5-diphenyltetrazoliumbromide solution was added to the cells. Following a 4-hour incubation at 37 C and 5% CO2 to allow formazan-crystal formation, the MTT solution was removed and blue formazan salt crystals were solubilized using 500uL anhydrous isopropanol with shaking for 20 minutes. […]
Compound,AC50,outcome
C[C@]12CCC(=O)C=C1CC[C@@H]1[C@@H]2CC[C@@]2(C)[C@H]1CC[C@]2(C)O,5.59 µM (active),
ClC1=C(Cl)[C@]2(Cl)[C@@H]3[C@H]4C[C@H]([C@@H]5O[C@H]45)[C@@H]3[C@@]1(Cl)C2(Cl)Cl,1.48 µM (active),
NS(=O)(=O)C(F)(F)C(F)(F)C(F)(F)C(F)(F)C(F)(F)C(F)(F)C(F)(F)C(F)(F)F,,inactive
CCC(=O)O[C@H]1CC[C@H]2[C@@H]3CCC4=CC(=O)CC[C@]4(C)[C@H]3CC[C@]12C,34.1 µM (active),
CC#Cc1cc(C)nc(Nc2ccccc2)n1,,inactive
Clc1ccc(C(c2ccccc2Cl)C(Cl)(Cl)Cl)cc1 (configuration not stated),,inactive
N#Cc1ccc(N(CC(N)=O)CC(F)(F)F)cc1C(F)(F)F,,inactive
Cc1ccccc1CO[C@@H]1C[C@@]2(C(C)C)CC[C@]1(C)O2,50 µM (active),
Oc1ccc(Cl)cc1Cl,,inactive
Cc1cc(-c2ccc(N)c(C)c2)ccc1N,,inactive
CCOCCOC(C)=O,,inactive
Cc1cc(O)ccc1Cl,,inactive
Cc1cccc(C)c1N,,inactive
O=C(NC(=O)c1c(F)cccc1F)Nc1cc(Cl)c(OC(F)(F)C(F)F)c(Cl)c1,,inactive
Cc1cc2c3c(c1)C(c1ccccc1)=N[C@@H](NC(=O)c1ccncc1)C(=O)N3CC2,25.4 µM (active),
CCC(C)(CC)c1cc(NC(=O)c2c(OC)cccc2OC)on1,,inactive
c1cc2ccc3cccc4ccc(c1)c2c34,15.8 µM (active),
Nc1ccc(-c2ccc(N)cc2)cc1,14.3 µM (active),
CCOP(=S)(OCC)SCSC(C)(C)C,37 µM (active),
Cc1ccc(O)c(C)c1,,inactive
CCNc1nc(NC(C)C)nc(SC)n1,,inactive
C[C@]12CCC(=O)C=C1CC[C@@H]1[C@@H]2CC[C@]2(C)C(=O)CC[C@@H]12,8.12 µM (active),
